From PubChem BioAssay
EPAC1 antagonist – EPAC1 (human) antagonism; O95398; EPAC1 GEF assay, Rap1b-BODIPY-GDP exchange fluorescence; Potency, µM (series often up to 115 µM), inactives show at the highest dose activity change, negative = inhibition, usual class: inhibitors; actives 0.14% (n = 360,000); AID 720709;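 also: potency is read from the fitted curve at half-maximal effect; plate controls were vehicle for no effect and positive control for full effect; nearly all actives have a fitted effect of over 50% in size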
KCNH2 3.1 block – KCNH2 3.1 (human) potassium channel inhibition; U2OS KCNH2 3.1, thallium flux FluxOr; active compounds read low; activity change, % (tested at about 1.8 µM); actives 0.95% (n = 340,000); AID 720553;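 active = maximum activity change below -70%; inconclusive = maximum activity change from -70% to -50%; inactive = maximum activity change above -50%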;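 also: thallium influx rate constant from kinetic fluorescence after stimulation buffer; % is scaled to controls: 0 for no effect and ±100 for the full control effect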
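Thallium flux via FluxOr fluorescence (Red40 quencher, 45 min loading) in U2OS cells virally expressing the KCNH2 3.1 isoform (1.77 x 10^8 /mL virus, overnight at 37 C). Rate constants from 2-min kinetic reads post-stimulation, normalised to positive and negative controls.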
EPAC2 antag – antagonists of human EPAC2; Q8WZA2; AID 720708; Potency, µM (doses to about 114 µM), inactives show at the highest dose activity, negative = inhibition, most hits filed as inhibitors; EPAC2 GEF exchange of Rap1B-BODIPY-GDP, fluorescence; actives 0.18% (n = 360,000); also: potency is read from the fitted curve at half-maximal effect; % is scaled to controls: 0 for no effect and ±100 for the full control effect; nearly all actives have a fitted effect of over 45% in size
KCNH2 WT inh – inhibitors of human wildtype KCNH2 potassium channel. Q12809. U2OS, BacMam KCNH2, thallium flux FluxOr; active compounds read low. activity change, % at 1.84 µM. actives 0.37% (n = 340,000). AID 720551;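 active = maximum activity change below -70%; inconclusive = maximum activity change between -70% and -50%; inactive = maximum activity change above -50%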; also: % is scaled to controls: 0 for no effect and ±100 for the full control effect
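U2OS cells were transduced with wild-type KCNH2 virus (2.03 x 10^8 / mL) for 4 h at room temperature, then cultured overnight at 37 C. Thallium flux was read with FluxOr dye. Rate constants were normalized to DMSO controls.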
EPAC2 ag – activates human EPAC2 exchange factor | Q8WZA2 | EPAC2 activation, biochemical qHTS; response scale: 100% = 6.5 mM cAMP response | Potency, µM (titrated, usually from 154 µM), without a hit: at the highest dose activation, most hits filed as activators | actives 0.079% (n = 360,000) | AID 720711; also: potency is read from the fitted curve at half-maximal effect; nearly all actives have a fitted effect of over 50% in size
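EPAC2 (100 nM) mixed with Rap1B loaded with BODIPY-GDP (250 nM) plus 50 uM unlabeled GDP; compounds pinned in, 5 min RT, then read every 5 min for 30 min (ex 480, em 540 nm). Normalized to cAMP control.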
EPAC1 agonist – agonists of human EPAC1 | O95398 | EPAC1 agonist qHTS, biochemical assay; response scale: 100% = response to 6.5 mM cAMP | Potency, µM (top dose mostly 154 µM), for inactives: at the top dose activation, actives largely listed as activators | actives 0.073% (n = 360,000) | AID 720707; also: potency is read from the fitted curve at half-maximal effect; nearly all actives have a fitted effect of over 60% in size
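Nucleotide exchange assay: 100 nM EPAC1 with 250 nM Rap1B loaded with BODIPY-GDP and 50 uM GDP, room temperature. Fluorescence (480/540 nm) read every 5 min for 30 min; signal change normalized to 6.5 mM cAMP as full agonist.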
An asterisk follows results filed as active; ? = inconclusive; . = no result given; [ ] = remark or other dose. An excerpt weighted towards active compounds, which were near 1.4% of everything screened. Unless noted, calls follow the shape of the dose curve; as a rule, active = well fitted curve in the direction sought with a large enough effect; inconclusive = small, poorly fitted or top-dose-only effect, or another doubt; inactive = no such curve, though single readings can be large; an effect the other way counts as inactive or inconclusive.

SMILES | EPAC1 antagonist | KCNH2 3.1 block | EPAC2 antag | KCNH2 WT inh | EPAC2 ag | EPAC1 agonist
O=C(N/N=C/c1ccccc1)C(=O)N/N=C/c1ccccc1 | 17.8% | -4.3 | 8.1% | 1.6 | -0.6% | -5.4%
COC(=O)c1c(NC(=O)Cc2ccccc2)sc(C)c1C | -13.0% | 0.5 | -29.0% | 0.1 | -83.6%[15.6 µM] | 6.3%
CN(Cc1ccccc1)S(=O)(=O)c1cccc2cccnc12 | 1.9% | 19.8 | 17.6%[57.1 µM] | -75.9* | 10.7% | -3.8%
COCCn1c(SCC(=O)Nc2sc(C)c(C)c2C#N)nnc1C(C)C | -8.8% | -195.1* | -2.5% | -2.0 | 9.6% | 5.1%
CCC(=O)N1CCN(c2ccnc3cc(Cl)ccc23)CC1 | 2.8% | -11.4 | -4.6% | 7.6 | 4.8% | -1.8%
O=C(Nc1ccc(Oc2c(F)c(F)c(F)c(F)c2F)cc1)OC1CCN2Cc3ccccc3N=C12 (stereo not given) | -7.9% | -100.2* | 3.1% | -83.2* | -4.8% | -2.8%
CC(=O)Nc1ccc(Sc2ncccc2C(=O)Nc2cc(Cl)cc(Cl)c2)cn1 | 5.5% | -7.2 | -1.5% | -11.2 | -4.5% | -12.3%
O=C(CS(=O)(=O)c1ccccc1)c1cc2ccccc2oc1=O | -17.2% | 9.3 | ? | -11.3 | 1.8% | 4.1%
O=C(c1cc(-c2ccc(Cl)cc2)n(-c2ccc(Cl)cc2)n1)N1CCOCC1 | -1.2% | -97.6* | -25.2% | -70.3* | 0.0%[15.6 µM] | -0.4%
O=c1oc2ccccc2nc1/C=C(O)/C=C\c1ccccc1 | -4.9% | . | 27.2% | -17.0 | 63.1µM* | 5.3%
CC1=C(C(=O)Nc2cccc(F)c2)C(c2ccsc2)C2=C(CC(C)(C)CC2=O)N1 (stereo not given) | 5.6% | -9.4 | -2.3% | -6.8 | -1.5% | -2.7%
NC(=O)C1CCN(CC(=O)Nc2cc(Cl)ccc2Oc2ccccc2)CC1 | -7.6% | -4.6 | -15.9% | 20.2 | 3.3% | 6.4%
CCCCCCN1C[C@H](O)[C@@H](n2cc(C3CC3)nn2)C[C@@H]1c1ccc(OC)cc1 | -4.4% | -116.9* | 4.3% | ? | -4.6% | -12.4%
CC(=O)C[C@H]1SC[C@@H](C(C)C)N1S(=O)(=O)c1ccc(C)cc1 | -19.3% | . | 39.8µM* | . | 6.1% | 4.0%
COc1cc(/C=C2\SC(=S)N(NS(=O)(=O)c3ccc(C)cc3)C2=O)ccc1O | ? | 20.1 | ? | 3.2 | -5.7% | 6.2%
CCCCCCN1C[C@H](O)[C@@H](n2cc(C3CC3)nn2)C[C@@H]1c1ccc(C)cc1 | -22.1% | -41.2 | -24.2% | 17.1 | -1.5% | -23.0%
Cc1ccc(-c2csc3nc[nH]c(=S)c23)cc1 | -3.6% | -3.2 | -2.7% | -8.8 | -9.8% | 3.5%
O=C(CN1CCCCCC1)NCc1ccccc1 | 7.4% | -4.1 | 0.4% | 4.4 | 7.7% | 2.6%
CCOc1ccc(-n2cnc3scc(-c4ccc(OC)c(OC)c4)c3c2=O)cc1 | -9.6% | 2.9 | 50.1µM* | -5.1 | 13.5% | 6.0%
CC(C)(C)OC(=O)NCc1ccc(CNC(=O)c2ncn(Cc3ccccc3)c2C(=O)NCc2ccc(CNC(=O)OC(C)(C)C)cc2)cc1 | 3.9% | . | 3.6% | . | -1.1% | -13.0%
Cc1ccc(-c2ccc(=O)n(CC(=O)NCCC(C)C)n2)cc1 | -0.5% | 1.1 | 1.2% | 4.9 | 1.0% | -13.5%
CC(C)(C)S(=O)(=O)N1C[C@@H]2CC/C=C\C/C=C\2[C@H]1CCO | 2.9% | 11.1 | 0.0% | -3.1 | 4.0% | -10.7%
